# In PubChem BioAssay (Tox21):
# Several values for one entry are separate records, joined by “and”; a condition that tells them apart may be missing. Equal values may be shown once. Records with an inconclusive call do not appear. Activity calls are given as the source filed them. Unless noted, calls come from the whole dose curve; as a rule, active = well fitted curve in the direction sought with a large enough effect in the repeat runs; inconclusive = weak or mixed curves; inactive = no such curve, though single readings can be large; an effect the other way counts as inactive or inconclusive.
# How the values were obtained:
# [1] = qHTS assay for identifying genotoxic compounds that show differential cytotoxicity against isogenic chicken DT40 cell lines with known DNA damage response pathways - wild type cell line (AID 743012); note: nearly all actives have a fitted effect of over 60% in size; note: potency is the fitted concentration of half-maximal effect
# Procedure, shortened: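 Quantitative HTS on parental DT40 cells: 40 h compound treatment at 37 C/5% CO2, with viability then determined by CellTiter-Glo luminescence. Values serve as the DNA repair-proficient reference for differential cytotoxicity.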
# [2] = qHTS assay for identifying genotoxic compounds that show differential cytotoxicity against isogenic chicken DT40 cell lines with known DNA damage response pathways - Rad54/Ku70 mutant cell line (AID 743015); note: nearly all actives have a fitted effect of over 60% in size; note: potency is the fitted concentration of half-maximal effect
# [3] = qHTS assay to identify small molecule antagonists of the androgen receptor (AR) signaling pathway - cell viability counter screen (AID 743033; note: nearly all actives have a fitted effect of over 45% in size; note: potency is the fitted concentration of half-maximal effect)
# [4] = molecular target: Androgen receptor (Homo sapiens) (UniProt P10275); experiment: qHTS assay to identify small molecule agonists of the androgen receptor (AR) signaling pathway (AID 743036; active = well fitted activation curve with a large enough effect in the signal ratio in the repeat runs, with a control signal flat, not every such curve was filed as active; the % refers to the signal ratio)
# Procedure, shortened: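 AR-bla HEK293 cells, 2,000/well; 4 h preincubation 37C/5% CO2; compound (DMSO) 16 h at 37C; LiveBLAzer B/G FRET substrate 2 h RT; fluorescence intensity read-out.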
# [5] = molecular target: Androgen receptor (Homo sapiens) (UniProt P10275); experiment: qHTS assay to identify small molecule agonists of the androgen receptor (AR) signaling pathway using the MDA cell line (AID 743040; note: nearly all actives have a fitted effect of over 20% in size)
# Procedure, shortened: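 Human breast carcinoma MDA-kb2 reporter cells (MMTV-luc, AR/GR elements) were treated for 16 h at 37C in 0% CO2 following a 5 h settling period. Signal was quantified by ONE-Glo luminescence.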
# [6] = qHTS assay to identify small molecule antagonists of the androgen receptor (AR) signaling pathway using the MDA cell line - cell viability counter screen (AID 743041; note: nearly all actives have a fitted effect of over 45% in size; note: potency is the fitted concentration of half-maximal effect)
# Procedure, shortened: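 Same-well cytotoxicity was assessed by CellTiter-Fluor in MDA-kb2 AR-luc cells after 16 h of compound treatment under R1881 agonism.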
# [7] = qHTS assay for identifying genotoxic compounds that show differential cytotoxicity against isogenic chicken DT40 cell lines with known DNA damage response pathways - Rev3 mutant cell line (AID 743014); note: nearly all actives have a fitted effect of over 55% in size; note: potency is the fitted concentration of half-maximal effect
# [8] = molecular target: Androgen receptor (Homo sapiens) (UniProt P10275); experiment: qHTS assay to identify small molecule antagonists of the androgen receptor (AR) signaling pathway using the MDA cell line (AID 743042; note: potency is the fitted concentration of half-maximal effect; nearly all actives have a fitted effect of over 55% in size)
# Procedure, shortened: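 MDA-kb2 breast carcinoma cells carrying MMTV-luciferase (AR/GR responsive) were co-treated with compounds and the agonist R1881 for 16 h at 37C. Inhibition read as ONE-Glo luminescence; CellTiter-Fluor fluorescence measured in parallel for cytotoxicity.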
# [9] = qHTS assay to identify small molecule antagonists of the thyroid receptor (TR) signaling pathway - cell viability counter screen (AID 743064); note: nearly all actives have a fitted effect of over 50% in size; note: potency is the fitted concentration of half-maximal effect
# Procedure, shortened: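 GH3.TRE-Luc cells, 4 h pre-plating; cpd + T3 1 nM final; 37 °C 23.5 h; CellTiter-Fluor 30 min; fluorescence read.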
# Androgen receptor (Homo sapiens), sequence (P10275 whole entry, looked up): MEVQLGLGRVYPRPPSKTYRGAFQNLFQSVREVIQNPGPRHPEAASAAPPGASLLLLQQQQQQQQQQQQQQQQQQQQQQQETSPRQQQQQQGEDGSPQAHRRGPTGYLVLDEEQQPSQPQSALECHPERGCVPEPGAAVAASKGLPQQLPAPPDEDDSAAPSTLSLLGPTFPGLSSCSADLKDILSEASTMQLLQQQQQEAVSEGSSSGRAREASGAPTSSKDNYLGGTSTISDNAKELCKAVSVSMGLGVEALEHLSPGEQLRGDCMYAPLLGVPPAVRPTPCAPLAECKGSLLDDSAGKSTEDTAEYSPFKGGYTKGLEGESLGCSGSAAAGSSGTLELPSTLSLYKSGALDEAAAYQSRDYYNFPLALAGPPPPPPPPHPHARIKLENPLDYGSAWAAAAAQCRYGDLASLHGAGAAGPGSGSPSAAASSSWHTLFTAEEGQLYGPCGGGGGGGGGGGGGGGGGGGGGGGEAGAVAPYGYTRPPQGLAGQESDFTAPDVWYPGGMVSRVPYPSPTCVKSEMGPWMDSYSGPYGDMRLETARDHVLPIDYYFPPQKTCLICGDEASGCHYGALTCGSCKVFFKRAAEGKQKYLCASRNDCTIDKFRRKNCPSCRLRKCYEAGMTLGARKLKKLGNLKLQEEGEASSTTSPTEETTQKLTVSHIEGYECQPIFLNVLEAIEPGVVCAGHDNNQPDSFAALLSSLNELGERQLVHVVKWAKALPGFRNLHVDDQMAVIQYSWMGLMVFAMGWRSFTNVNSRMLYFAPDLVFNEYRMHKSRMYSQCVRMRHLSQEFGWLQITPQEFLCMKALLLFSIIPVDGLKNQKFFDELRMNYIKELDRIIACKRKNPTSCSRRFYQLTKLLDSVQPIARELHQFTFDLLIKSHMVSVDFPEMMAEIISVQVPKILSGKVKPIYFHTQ
Compound,Potency [1],Potency [2],Potency [3],Potency [4],Potency [5],Potency [6],Potency [7],Potency [8],Potency [9]
CCCSP(=O)(OCC)SCCC,28.3 µM (active),39.9 µM (active),inactive,inactive,inactive,inactive,–,–,–
CC(=O)/C=C/c1ccc2c(c1)OCO2,–,61.4 µM (active),inactive,–,inactive,–,68.9 µM (active),61.4 µM (active),–
CCOP(=O)(NC(C)C)Oc1ccc(SC)c(C)c1 (stereo unspecified),7.7 µM (active),40.1 µM (active),–,–,inactive,inactive,18.8 µM (active),–,61.1 µM (active)
O=c1ssc(Cl)c1Cl,3.44 µM (active),–,43.6 µM (active),–,–,–,–,–,48.6 µM (active)
OC(c1ccc(Cl)cc1)(c1ccc(Cl)cc1)C(Cl)(Cl)Cl,61.1 µM (active),48.6 µM (active),–,–,–,inactive,48.6 µM (active),–,–
CC[C@H](C)[C@H]1O[C@]2(C=C[C@@H]1C)C[C@@H]1C[C@@H](C/C=C(\C)[C@@H](O[C@H]3C[C@H](OC)[C@@H](O[C@H]4C[C@H](OC)[C@@H](O)[C@H](C)O4)[C@H](C)O3)[C@@H](C)/C=C/C=C3\CO[C@@H]4[C@H](O)C(C)=C[C@@H](C(=O)O1)[C@]34O)O2,18.8 µM (active) and 3.61 µM (active),–,inactive,–,–,inactive,21.1 µM (active) and 10.2 µM (active),–,3.22 µM (active)
O=C(CCl)C(Cl)Cl,5.5 µM (active),4.9 µM (active),6.22 µM (active),–,–,–,0.692 µM (active),–,8.71 µM (active)
Oc1ccc(C2(c3ccc(O)cc3)CCCCC2)cc1,–,57.9 µM (active),–,–,–,–,65 µM (active),–,57.9 µM (active)
CCN(CC)C(=S)[S-].CCN(CC)C(=S)[S-].[Zn+2],1.21 µM (active),1.08 µM (active),0.344 µM (active),–,–,0.96 µM (active),–,–,5.4 µM (active)
Clc1ccc(C(c2ccccc2Cl)C(Cl)(Cl)Cl)cc1 (stereo unspecified),45.1 µM (active),28.4 µM (active),inactive,–,–,inactive,–,–,27.5 µM (active) and 40.2 µM (active)
C[C@]12CC[C@H]3[C@@H](CCC4=CC(=O)CC[C@@]43C)[C@@H]1CC[C@@H]2O,54.1 µM (active),–,inactive,–,–,–,30.4 µM (active),–,inactive
O=C(CCl)Nc1ccccc1,10.9 µM (active),5.45 µM (active),–,inactive,inactive,54.5 µM (active),10.9 µM (active),27.3 µM (active),24.3 µM (active)
[Hg+2].[I-].[I-],1.37 µM (active),0.77 µM (active),21.9 µM (active),–,–,54.5 µM (active),1.22 µM (active),–,1.54 µM (active)
Oc1ccc2ccc3cccc4ccc1c2c34,30.6 µM (active),–,inactive,–,–,inactive,48.6 µM (active),–,–
O=CC(Br)(Br)Br,–,–,21.8 µM (active),–,–,inactive,–,–,19.3 µM (active)
O=S(=O)(c1ccc(Cl)cc1)c1ccc(Cl)cc1,24.6 µM (active),–,–,–,–,inactive,44.8 µM (active),–,–
N#CCCC(Br)(C#N)CBr (stereo unspecified),4.33 µM (active),–,24.5 µM (active),–,–,–,6.11 µM (active),–,15.4 µM (active)

Compound,Potency [1],Potency [2],Potency [3],Potency [4],Potency [5],Potency [6],Potency [7],Potency [8],Potency [9]
C=CC(=O)OCCCCOC(=O)C=C,27.3 µM (active),27.3 µM (active),–,–,–,inactive,27.3 µM (active),–,17.2 µM (active)
Oc1cc(Cl)c(Cl)c(Cl)c1,inactive,–,32.9 µM (active),–,inactive,inactive,inactive,–,–
CCCCN(CCCC)C(=S)[S-].CCCCN(CCCC)C(=S)[S-].[Zn+2],inactive,inactive,inactive,–,–,inactive,–,–,18.8 µM (active) and 7.69 µM (active)
CCCCCCCCCCCCBr,27.3 µM (active),30.6 µM (active),–,–,–,–,13.7 µM (active),–,inactive
Oc1ccc(C2(c3ccc(O)cc3)c3ccccc3-c3ccccc32)cc1,68.6 µM (active),54.5 µM (active),54.9 µM (active),–,–,–,–,–,27.3 µM (active)
ClC1=C(Cl)[C@]2(Cl)[C@@H]3[C@@H]4C[C@@H]([C@H]5O[C@@H]45)[C@@H]3[C@@]1(Cl)C2(Cl)Cl,–,25.8 µM (active),–,–,–,–,14.5 µM (active),–,40.9 µM (active)
Clc1ccc(COC(Cn2ccnc2)c2ccc(Cl)cc2Cl)cc1 (stereo unspecified),7.5 µM (active) and 20.2 µM (active) and 15.3 µM (active),10.6 µM (active) and 16.1 µM (active) and 10.8 µM (active),40.7 µM (active) and 38.7 µM (active),–,–,–,16.8 µM (active) and 12.8 µM (active) and 9.65 µM (active),–,13.3 µM (active) and 27.2 µM (active)
CCOc1cc(C(C)(C)C)ccc1C1COC(c2c(F)cccc2F)=N1 (stereo unspecified),26.3 µM (active),11.7 µM (active),inactive,inactive,inactive,inactive,–,–,18.6 µM (active)
CC(=O)[O-].CC(=O)[O-].O.O.[Cd+2],67.6 µM (active),60.3 µM (active),24.2 µM (active),–,–,–,67.6 µM (active),–,24 µM (active)
[Cd+2].[Cl-].[Cl-],19.5 µM (active) and 24.3 µM (active),13.8 µM (active) and 24.3 µM (active),24.8 µM (active),–,–,inactive,–,–,24.5 µM (active) and 30.6 µM (active)
CSCCCN=C=S,48.6 µM (active),–,inactive,–,–,inactive,27.3 µM (active),–,inactive
CC(C)N1C(=O)N(c2ccccc2)CSC1=NC(C)(C)C,21.7 µM (active),24.3 µM (active),inactive,–,inactive,inactive,–,–,–
CC(C)C1CCC(Cc2ccc(Cl)cc2)C1(O)Cn1cncn1 (stereo unspecified),19.1 µM (active),8.55 µM (active),38.5 µM (active),–,–,–,–,–,60.5 µM (active)
CCOCCOC(C)=O,–,inactive,inactive,–,–,–,inactive,–,–
CS(=O)(=O)c1ccc(C(=O)C2C(=O)CCCC2=O)c([N+](=O)[O-])c1,–,–,inactive,–,–,inactive,44 µM (active),–,55.4 µM (active)
CCCCCCCCCCCCCCC(Br)C(=O)O (stereo unspecified),–,–,inactive,–,–,–,24.3 µM (active),–,43.3 µM (active)
